Mac1 fbg enh – increases human CD11b/CD18 adhesion to fibrinogen | K562 CD11b/CD18 adhesion to fibrinogen, ATPlite luminescence | P05107+P11215 | activation, % at 10 µM | hit rate 0.07% among 93,000;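 active means 10 µM primary screen giving 50% or more activity, confirmed by 40% or more on retest at that dose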
Target sequence (P05107 whole entry, looked up, other chains not shown): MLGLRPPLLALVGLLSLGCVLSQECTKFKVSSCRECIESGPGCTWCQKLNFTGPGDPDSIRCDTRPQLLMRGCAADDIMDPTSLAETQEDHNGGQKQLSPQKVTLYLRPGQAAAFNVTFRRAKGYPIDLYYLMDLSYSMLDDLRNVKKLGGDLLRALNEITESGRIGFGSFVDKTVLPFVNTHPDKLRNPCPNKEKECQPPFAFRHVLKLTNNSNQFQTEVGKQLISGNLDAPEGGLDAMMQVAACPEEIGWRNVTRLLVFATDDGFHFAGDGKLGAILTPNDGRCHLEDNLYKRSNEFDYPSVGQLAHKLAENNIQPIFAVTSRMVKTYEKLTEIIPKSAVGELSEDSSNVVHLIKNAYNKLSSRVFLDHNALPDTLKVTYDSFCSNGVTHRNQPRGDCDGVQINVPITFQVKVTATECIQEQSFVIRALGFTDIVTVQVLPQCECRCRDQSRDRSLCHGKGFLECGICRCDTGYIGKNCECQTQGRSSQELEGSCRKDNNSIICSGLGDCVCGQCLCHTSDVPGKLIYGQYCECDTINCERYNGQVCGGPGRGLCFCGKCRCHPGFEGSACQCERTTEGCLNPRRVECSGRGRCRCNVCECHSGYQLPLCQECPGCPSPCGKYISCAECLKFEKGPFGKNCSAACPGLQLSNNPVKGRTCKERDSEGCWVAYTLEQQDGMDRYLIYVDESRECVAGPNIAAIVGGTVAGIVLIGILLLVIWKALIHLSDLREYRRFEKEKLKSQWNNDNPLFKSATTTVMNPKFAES
CYP2C19 act – activators of human cytochrome P450 2C19; recombinant CYP2C19, luciferin-H EGE luminescence; hits give high values; 0 = fully inhibited enzyme, 1 = untreated enzyme; activation factor at 5 µM; 96,000 tested, under 10 active;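 active means activation factor of at least 2 at 5 µM in the primary screen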;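 further: 0 = wells with 2.5 mM tranylcypromine and 1 = vehicle-only wells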
CYP2C9 activ – increases human cytochrome P450 2C9 activity; P11712; recombinant CYP2C9, luciferin-H conversion, luminescence; hits give high values; factor 1 = untreated enzyme, 0 = blocked; activation factor at 5 µM; hit rate 1.4% among 96,000; AID 1024;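 active means activation factor of 2 or more for CYP2C9 at a 5 µM dose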;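 further: 0 = sulfaphenazole-blocked wells and 1 = vehicle-only wells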
CYP2C19 inhib – human CYP2C19 inhibition | AID 778 | P33261 | hit rate 21% among 96,000 | CYP2C19 Supersomes, luciferin-H EGE luminescence, 30 min | inhibition, % at 5 µM;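 active means CYP2C19 inhibition above a set limit at 5 µM in the primary screen, cut at about 50% in these data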;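 further: plate controls were negative control wells for no effect and 2.5 mM tranylcypromine positive control for full effect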
Mac1 fbg inh – CD11b/CD18-fibrinogen binding inhibition. P05107+P11215. K562 CD11b/CD18 adhesion to fibrinogen, ATPlite luminescence; Mn2+ added to activate the integrin. inhibition, % at 10 µM. hit rate 0.54% among 93,000. AID 1497;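 active means primary inhibition of 50% or more at 10 µM, then 40% or more on retest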
CYP2C9 inhib – blocks human cytochrome P450 2C9; P11712; CYP2C9 Supersomes, luciferin-H conversion, luminescence; inhibition, % at 5 µM; hit rate 20% among 96,000;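 active means blocking of liver enzyme CYP2C9 beyond about 50% at 5 µM, limit read from the data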
* marks the source's active call; other numbers are inactive results; . = no result shown. The list is not random: actives were taken first. Their share in the collection is about 28%.

SMILES	Mac1 fbg enh	CYP2C19 act	CYP2C9 activ	CYP2C19 inhib	Mac1 fbg inh	CYP2C9 inhib
CC(OC(=O)Cn1c(C(F)(F)F)nc2ccccc21)C(=O)N1CCCc2ccccc21 (stereo unspecified)	-0.8	0.8	0.5	17.0	-4.5	52.0*
CCOC(=O)c1[nH]c2ccc(Br)cc2c1NC(=O)CNC	104.5*	1	1.2	4.8	-1.7	-18.5
O=C(NCCc1c[nH]c2ccccc12)c1ccc(S(=O)(=O)NCc2ccco2)cc1	2.0	0.2	0.2	83.5*	13.8	83.5*
CC(CCc1ccco1)NC(=O)Cn1nc(Cc2ccncc2)c2ccccc2c1=O (stereo unspecified)	-6.3	0.2	0.1	84.5*	-3.9	86.2*
O=C1c2oc3ccccc3c(=O)c2C(c2ccccn2)N1Cc1ccccc1 (stereo unspecified)	3.7	1.1	0.9	-6.2	-5.4	9.2
CNc1oc(-c2ccccc2)nc1C#N	-3.6	0.7	0.9	29.7	-25.7	5.0
NC(=O)Cc1c[nH]c2cccc(O)c12	-1.4	1	1	0.4	8.2	1.3
O=C(CSC1=NCCS1)Nc1ccnc2ccccc12	-10.2	0.7	0.6	31.9	99.5*	37.7
CC1CC(C)CN(CCCNC(=O)Cc2c(C(=O)O)[nH]c3ccccc23)C1 (stereo unspecified)	-1.8	1.2	1.1	-16.0	7.7	-11.5
Cc1cccc2cc(CN(CCCO)C(=O)Nc3ccccc3Cl)c(=O)[nH]c12	2.5	0.9	0.7	8.2	3.8	28.9
CCCCOC(=O)CSc1nc(N)c(C#N)c(-c2ccc(OC)cc2)c1C#N	1.2	0.7	0.9	28.7	-5.4	8.3
CN(C)CCCN1C(=O)c2oc3ccccc3c(=O)c2C1c1cccs1 (stereo unspecified)	.	1	0.7	3.2	.	26.4
N#CC1=C(N)N(c2ccccc2)C(c2ccco2)C1(C#N)C#N (stereo unspecified)	12.8	0.7	0.5	31.4	-19.3	53.8*
COc1ccc(/C(O)=C2/C(=O)C(=O)N(CCCN(C)C)C2c2cccc(Cl)c2)cc1OC (stereo unspecified)	1.6	.	.	.	-3.9	.
O=C(Nc1ccc2c(c1)N(Cc1ccccc1)C(=O)c1ccccc1S2)NC1CC1	7.5	0.1	0.2	86.9*	18.5	76.3*
O=C(NCc1ccc2c(c1)OCO2)C1CCN(c2ncccn2)CC1	-1.6	0.9	0.6	8.2	5.8	41.1
COc1cc(-c2nnc3sc(Cc4ccccc4)nn23)cc(OC)c1OC	1.3	0.6	0.5	42.7	-1.1	52.0*
COc1cccc(NC(=O)CSc2nc3ccccc3cc2Cc2ccccc2)c1	.	0.1	0.3	93.9*	.	67.8*
COc1ccc(C2C=C(c3ccc(C)c(C)c3)Nc3ncnn32)c(OC)c1OC (stereo unspecified)	3.5	0	0.1	95.7*	0.0	91.9*
O=C(Nc1ccc(Cl)cc1)Nc1ccccc1C(=O)NCc1ccco1	-3.4	0.9	0.5	5.7	-18.6	53.1*
COc1ccc(OC)c(NC(=O)C2=C(C)Nc3ncnn3C2c2cccs2)c1 (stereo unspecified)	4.1	0.9	1	13.6	-4.5	-1.0
COc1ccc(OC)c2sc(NC(=O)c3ccc(S(=O)(=O)N4CCOCC4)cc3)nc12	12.8	0.9	0.8	6.4	-11.1	16.7
CC(C)C(C)(C#N)NC(=O)CSc1ncnc2sc(-c3ccccc3)cc12 (stereo unspecified)	4.0	0	0.2	96.4*	29.7	83.2*
Cc1cc2nnc(SCC(=O)OC(C)C)n2c2ccccc12	.	0.8	2.6*	24.1	.	-159.8
Cc1cc(NC(=O)CSc2nnc(C)c(=O)[nH]2)no1	-1.7	1	0.9	2.1	-4.2	6.2
SMILES	Mac1 fbg enh	CYP2C19 act	CYP2C9 activ	CYP2C19 inhib	Mac1 fbg inh	CYP2C9 inhib
COc1ccc(OCC(=O)NNc2c3ccccc3nc3ccccc23)cc1	-2.2	1	2.3*	-0.1	6.7	-134.3
COCCSc1nnc(NC(=O)C2CCCCC2)s1	-2.1	0.7	0.8	26.4	2.0	23.9
Cc1cc(C(=O)CSc2nnc(-c3ccccc3)n2C)c(C)n1C	-6.1	0.2	1	78.2*	-32.5	1.2
COc1ccc(C(C)NC(=O)C2CCCO2)cc1OC (stereo unspecified)	-5.4	0.9	1	5.0	-5.7	-3.2
CCC(=O)N1CCN(c2ccc(Cl)cc2NC(=O)Cc2ccc(Cl)cc2)CC1	-0.4	0.5	0.5	51.2*	-4.1	45.2
COc1ccc2c(c1)c1nc(SCC(C)C)n(CCO)c(=O)c1n2C	24.2	0.8	0.7	17.0	-9.3	33.4
N=C1/C(=C\c2ccc(SCc3ccco3)o2)C(=O)N=C2SC=NN12	.	1	0.3	-4.6	.	73.6*
O=C(CSc1nnc2ccccn12)N1CCOCC1	6.1	1	1	-1.8	-27.1	1.0
CCOC(=O)C(CSCC(=O)c1ccc(Cl)cc1)NC(=O)OC(C)(C)C (stereo unspecified)	3.9	0.4	0.7	59.6*	5.5	27.8
CN(C)/C=N/c1sc2c(c1C#N)CCC2	1.8	0.3	0.7	67.4*	-0.4	33.1
COc1ccc(S(=O)(=O)Nc2ccc(S(=O)(=O)N3CCCC3)cc2)cc1	-3.9	0.5	0.1	54.4*	-10.2	88.7*
Cc1ccc(-c2nc(C#N)c(NCCN3CCCCC3)o2)cc1	2.7	0.9	0.7	11.8	-16.0	31.2
CC1=NN(C(=O)Cc2ccccc2)C(O)(c2cccnc2)C1 (stereo unspecified)	-3.9	1	1.1	3.8	11.8	-9.8
Cc1ccc(C)c(C(=O)CSc2nnnn2-c2cccnc2)c1	4.6	0.6	0.8	35.9	-22.1	24.2
COC(=O)c1ccc(S(=O)(=O)c2ccccc2)c(N)c1	-2.7	0.1	0.3	94.2*	-5.6	70.4*
CCCc1ncc(C(=O)c2ccc(OC)cc2)n1C	-0.8	0.5	1.3	49.1	3.2	-27.2
CCC(C)Nc1nc2c(c(=O)n(C)c(=O)n2C)n1Cc1ccc(F)cc1 (stereo unspecified)	1.1	0.8	0.5	23.6	-17.3	49.0
CC(=O)Nc1ccc([N+](=O)[O-])cn1	.	1	1.2	2.8	.	-22.9
COc1cc(NC(C(=O)Nc2cccc(C(C)=O)c2)c2ccccc2)cc(OC)c1OC (stereo unspecified)	7.3	.	.	.	27.3	.
CCC(C)(C)n1nnnc1CN1CCc2ccccc21	-1.6	0.4	0.9	60.8*	3.1	12.9
COCCSc1nnc(NS(=O)(=O)Cc2ccccc2)s1	-4.3	0.9	0.3	5.6	-5.3	68.5*
O=C(CCNC(=O)c1ccccc1)OCN1C(=O)c2ccccc2C1=O	.	1	1.1	-0.7	.	-5.3
CCc1c(C)nc2ncnn2c1NCCc1ccccc1	.	0.4	0.6	64.3*	.	42.9
COc1ccccc1NC(=O)CN1C(=O)C2(OCCCO2)c2ccccc21	-3.3	0.2	0.3	80.5*	-12.7	70.4*
COc1ccc(OC)c(NC(=O)Nc2cccc(Cn3cccn3)c2)c1	5.3	0.3	0.2	74.3*	0.3	82.9*

Assay outcomes deposited in PubChem by Sanford-Burnham Center for Chemical Genomics.
